# Screens (PubChem BioAssay)
# KDM5B inhibitor: Primary screen for KDM5B Histone Demethylases FDH-coupled qHTS | KDM5B demethylase, FDH-coupled NADH fluorescence (FDH is formaldehyde dehydrogenase) | Lysine-specific demethylase 5B (Homo sapiens), Q9UGL1 | 2.6% of 220,000 active | Potency, µM (titrated, usually from 57.7 µM), actives largely listed as inhibitors; active = well fitted inhibition curve with a large enough effect; inconclusive = small, poorly fitted or top-dose-only effect; inactive = no such curve, though single readings can be large or run the other way; note: potency is the fitted concentration of half-maximal effect; 0% is about no effect; nearly all actives have a fitted effect of over 70% in size
#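 Coupled FDH/NAD⁺ fluorescence readout. KDM5BΔAP 200 nM final; compound titration, 10 min RT preincubation; substrate mix 12.5 µM H3K4me3, 25 µM 2-OG, 50 µM Fe(II), 100 µM ascorbate, 0.25 mM NAD⁺, 0.25 U/mL FDH; ΔRFU over 30 min.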
# IP6K1 inhibitor: Primary qHTS assay for small molecule inhibitors of Inositol hexaphosphate kinase 1 (IP6K1). Inositol hexakisphosphate kinase 1 (Homo sapiens), Q92551. IP6K1 kinase, ADP-Glo luminescence, 2 h; stronger effect = lower value. activity change, % (series mostly up to about 58 µM). 0.81% of 140,000 active. AID 1645851, 2021; in the data active = activity change below about -25%; note: % is set by controls: 0 for no effect and ±100 for the full control effect
# Target sequence (Q92551 whole entry, looked up): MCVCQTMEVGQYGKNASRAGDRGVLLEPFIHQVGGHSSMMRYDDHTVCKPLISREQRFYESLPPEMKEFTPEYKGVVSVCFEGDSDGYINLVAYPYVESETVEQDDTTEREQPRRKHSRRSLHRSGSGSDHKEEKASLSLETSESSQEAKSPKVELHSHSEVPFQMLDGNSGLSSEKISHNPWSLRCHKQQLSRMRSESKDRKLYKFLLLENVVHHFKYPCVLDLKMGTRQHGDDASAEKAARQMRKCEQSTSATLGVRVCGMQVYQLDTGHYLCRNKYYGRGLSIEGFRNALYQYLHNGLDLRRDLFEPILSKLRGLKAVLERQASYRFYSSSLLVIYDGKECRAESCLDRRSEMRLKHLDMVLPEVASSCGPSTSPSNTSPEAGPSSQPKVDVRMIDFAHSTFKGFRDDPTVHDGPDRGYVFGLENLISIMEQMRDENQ
#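 ADP-Glo luminescence measures ADP made by human IP6K1 during a 2 h RT reaction with ATP/IP6 (mix at 1.3 mM/130 uM); top library doses 57.5 and 19.1 uM final.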
# Numbers without * were called inactive; i = inactive; ? = inconclusive; . = no result given; ! = a repeat was not active. Shown are actives, neighbours in structure and some others; about 2.7% of the full set was active somewhere.
SMILES,KDM5B inhibitor,IP6K1 inhibitor
Cn1cnc(C(=O)N[C@@H]2CN(c3ncccn3)C[C@H]2CO)c1,28µM*,1
Cc1nc2cnccn2c1C(=O)NCc1ccc(C(F)(F)F)cc1,.,4
CCCCc1ccc(Nc2nnc(SCC(=O)NC(C)(C)C)s2)cc1,i,.
Cc1nc2cc(NC(=O)C(C)Oc3ccc(C#N)cc3)ccc2o1 (stereo unspecified),i,.
CC1(C(=O)NC2CCOCC2)CCCc2cnc(Nc3ccccc3)nc21 (stereo unspecified),i,6
O=C(NCc1cccc(Cl)c1)c1nc2sccn2c1-c1cccc(C(F)(F)F)c1,.,7
COc1ccc(-c2cc(-c3cccc(C(N)=O)c3)cn3cncc23)cc1,?,-7
Cc1ccc2nc(C)c(C(=O)N3CCN(S(=O)(=O)c4ccccc4)CC3)cc2c1,i,.
Cc1ccc(-c2nn(CC(=O)NC3CC3)c(=O)c3ccccc23)cc1,i,.
O=C(COC(=O)Cc1cccc2ccccc12)Nc1ccccc1,i,.
CC1(CNCc2ccccc2)COc2ccc(C(=O)NCc3cccs3)cc2N1 (stereo unspecified),32µM*,4
COc1ccc(-c2nc(C(=O)N3CCN(c4ncccn4)CC3)n3ccccc23)cc1,32µM*,12
COc1ccc(Cl)cc1C(=O)Nc1ccc2nc(Nc3cccc(Cl)c3)cc(C)c2c1,?,10
CN(C)C(=O)CN1CCN(Cc2ncc(-c3ccccc3)o2)CC1,i,.
c1ccc(CCc2nc3nccc(-c4cccnc4)n3n2)cc1,i,-8
Cc1cccc(C(=O)NCCSC(F)(F)F)n1,i,.
N#C/C(=C/c1ccccc1)C(=O)OCC1CCCO1 (stereo unspecified),i,.
CC1Cc2cc(-c3ccnc4ncnn34)ccc2O1 (stereo unspecified),28µM*,-4
COc1ccc(CNC(=O)N2CCc3c(nc(-c4ccc(OC)cc4)[nH]c3=O)C2)cc1,i,9
CNC(=O)c1cccnc1N1CCOC(c2ccc3cc(OC)ccc3c2)C1 (stereo unspecified),i,-1
Cc1cccc(NC(=O)c2cc3c(N4CCSCC4)nc(C)cn3n2)c1,32µM*,1
CC(=O)Nc1ccc(NC(=O)CC(C)c2ccccc2)cc1 (stereo unspecified),i,.
CCOc1ccc(NC(=O)CSc2nc(-c3ccc(OC)cc3)nc3c2Cc2c(CO)cnc(C)c2O3)cc1,i,14
COc1cc(-c2nc(-c3nonc3N)no2)cc(OC)c1OC,i,.
COc1ccccc1NC(=O)Cn1c(C)ccc(NC(=O)Nc2ccc(C)cc2)c1=O,18µM*,-7
SMILES,KDM5B inhibitor,IP6K1 inhibitor
Cc1cccc(NC(=O)Cn2nc(-c3ccccc3)c3c(c2=O)CCCC3)c1C,i,.
Cn1c(=O)ccn(CC(=O)Nc2nc(C(C)(C)C)cs2)c1=O,i,.
CC1(C(=O)NCc2ccccc2)COCc2cnc(Nc3ccccc3)nc21 (stereo unspecified),i,0
O=C(NCc1cccc(Cl)c1)c1ccc2nnc(C3CCCC3)n2c1,.,-9
N#Cc1cccc(S(=O)(=O)NCC(=O)O)c1,i,.
O=C(c1nc(-c2ccsc2)c2ccccn12)N1CCOCC1,35µM*,9
Cc1nonc1C1CCCN1c1ccc(-c2nc(COc3ccccc3)no2)cn1 (stereo unspecified),28µM*,-11
O=C(NCCc1ccc(Cl)cc1)C1CCCCN1Cc1ccc(-c2ccsc2)cc1 (stereo unspecified),.,-3
CC(=O)Nc1ccccc1-c1nccc2c(=O)cc(N(C)c3ccccc3)oc12,i,-7
COc1ccc(OC)c(C2=NOC(C(=O)O)C2)c1 (stereo unspecified),28µM*,1
O=C(CSc1nnc(-c2cccnc2)n1-c1ccccc1)c1c[nH]c(C(=O)N2CCCC2)c1,i,.
COCCCNc1nc2c(S(=O)(=O)c3ccc(C)cc3)nnn2c2ccccc12,79µM*,-5
O=C(Nc1cccc(C(F)(F)F)c1)c1cnc2c(c1)N(C(=O)Cc1cccc(C(F)(F)F)c1)CCC2,?,3
Cc1ccc2c(c1)OC(c1ccc3c(c1)OCCO3)CC2=O (stereo unspecified),i,.
O=C(NCCc1cccnc1)C1CC2CCC1C2 (stereo unspecified),i,.
COc1ccc(CN(C)C(=O)COc2cccc(-c3nc(-c4ccc(OC)cc4)no3)c2)cc1,i,.
O=C(NC1CC1)c1ccc2ccnn2c1,32µM*,1
O=C(c1ccc2nc(-c3ccc(F)cc3)cn2c1)N1CCC(F)CC1,28µM*,-4
CC(NC(=O)c1ccc2nccn2c1)c1ccc(F)cc1 (stereo unspecified),35µM*,-8
CCOCCn1cc(C2CCN(S(=O)(=O)c3cccc(Cl)c3C)CC2)c2ccccc21,28µM*,4
O=C(NCCc1cccnc1)c1ccccc1F,i,.
COc1ccc(-c2cc(N3CCC(NC(=O)c4ccc(Br)cc4)C3)n[nH]2)cc1 (stereo unspecified),11µM*,7
FC(F)(F)c1ccc(CN2CCn3c(nnc3C3CCNCC3)C2)cc1,?,-2
CN(C)Cc1nnc(C2CC(NC(=O)c3nc4ccccc4[nH]3)C2)n1C (stereo unspecified),22µM*,21
O=C1c2cnc(-c3ccc(Oc4ccccc4)cc3)nc2OCCN1CC1CC1,35µM*,2
SMILES,KDM5B inhibitor,IP6K1 inhibitor
O=C(COc1ccccc1)N1CCCC2(C1)Nc1cccnc1NC2=NCc1ccccc1 (stereo unspecified),?,5
O=C1NC2(CCN(S(=O)(=O)c3ccc(F)cc3)CC2)N=C1c1cccs1,i,.
Cc1ccc(C)c(NC(=O)C(C)SCc2nc(-c3ccccc3)oc2C)c1 (stereo unspecified),i,.
CC(=O)OC1CCC2(C=O)C3CCC4(C)CC(C5=CC(=O)OC5)CC4(O)C3CCC2(O)C1 (stereo unspecified),i,.
O=c1c2c(nc3cc(-c4ccccc4)[nH]n13)CCN(S(=O)(=O)c1ccccc1Cl)C2,?,0
CC(C)(C)c1ccc(C(=O)NCCCCCCNC(=O)c2ccc(C(C)(C)C)cc2)cc1,i,.
O=C(NC1CCN(c2nccc(Nc3ccccc3Cl)n2)CC1)c1ccc(C(F)(F)F)cc1,.,-6
CCC(C)NC(=O)c1ccc(-c2cccc(C#N)c2)o1 (stereo unspecified),25µM*,13
O=C(NCc1cccnc1)c1cn2cc(-c3ccc(C(F)(F)F)cc3)sc2n1,.,4
CC1(COc2cccnc2)COc2ccc(C(=O)Nc3cccc(Cl)c3)cc2N1 (stereo unspecified),14µM*,-2
O=C(Nc1cccc(-c2nnc3n2CCCC3)c1)c1cc(-c2ccccc2)n[nH]1,?,12
Cc1cccc(-n2nc(-c3c(C)nc4scc(CC(=O)NC(C)C)n4c3=O)cc2C)c1,?,28
Cc1ccc(C(=O)O)cc1NC(=O)c1cccc(C(=O)Nc2cc(C(=O)O)ccc2C)c1,i,.
CCOc1ccccc1CN1CCC2(CCN([S+](=O)([O-])c3cccc(C(F)(F)F)c3)CC2)Oc2ccccc21,13µM*,0
CN(C)C(=O)N1CCCn2nc(CNC(=O)c3sccc3N)cc2C1,35µM*,21
